Screening data (PubChem)
pPAFAH FP inh: inhibitors of human plasma PAF acetylhydrolase (pPAFAH) | Q13093 | recombinant pPAFAH, FP-rhodamine probe fluorescence polarization | inhibition, % at 3.39 µM | 1.5% of 330,000 active;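 active means inhibition above the mean inhibition across the screen plus 3 SD, cut at about 25% in these data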;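 further: inhibitors block binding of the rhodamine activity-based probe so polarization drops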
PAFAH1B2 FP inh: PAFAH1B2 (human) inhibition; P68402; 1.2% of 340,000 active; inhibition, % at 3.39 µM; recombinant PAFAH1B2, FP-rhodamine activity probe, fluorescence polarization;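 active means inhibition above the mean of all tested compounds plus 3 SD, cut at about 24% in these data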
Target sequence (P68402 whole entry, looked up): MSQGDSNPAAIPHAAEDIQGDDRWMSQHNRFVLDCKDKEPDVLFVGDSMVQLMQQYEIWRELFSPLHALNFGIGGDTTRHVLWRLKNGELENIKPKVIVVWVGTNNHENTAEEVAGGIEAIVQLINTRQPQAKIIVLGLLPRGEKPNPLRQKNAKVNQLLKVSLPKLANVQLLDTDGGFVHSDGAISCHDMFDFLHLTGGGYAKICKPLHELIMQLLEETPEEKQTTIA
PME-1 inh: blocks human protein phosphatase methylesterase 1. recombinant PME-1, FP-Rh probe fluorescence polarization. inhibition, % at 5.9 µM. AID 2130. 0.53% of 320,000 active;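 active means inhibition above the campaign mean of all compounds plus 3 SD, cut at about 26% in these data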;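 further: competitive labeling of PME-1 active site by serine hydrolase directed probe; inhibitors block probe labeling so polarization falls and inhibition rises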
Fam108B inh: blocks mouse Fam108B hydrolase in RBBP9 counter-screen. recombinant Fam108B, FP-Rh probe fluorescence polarization. inhibition, % at 9.51 µM. 0.33% of 300,000 active. AID 1947;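 active means inhibition above the screen mean inhibition plus 3 SD, computed separately per campaign, cut at about 18% in these data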;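 further: inhibitors lower polarization as less probe binds the enzyme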
PAFAH1B3 FP inh: inhibitors of human PAFAH1B3; Q15102; recombinant PAFAH1B3, FP-rhodamine probe, fluorescence polarization; inhibition, % at 3.39 µM; 0.28% of 340,000 active;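 active means inhibition above the screen-wide average of all tested compounds plus 3 SD, cut at about 25% in these data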
Target sequence (Q15102 whole entry, looked up): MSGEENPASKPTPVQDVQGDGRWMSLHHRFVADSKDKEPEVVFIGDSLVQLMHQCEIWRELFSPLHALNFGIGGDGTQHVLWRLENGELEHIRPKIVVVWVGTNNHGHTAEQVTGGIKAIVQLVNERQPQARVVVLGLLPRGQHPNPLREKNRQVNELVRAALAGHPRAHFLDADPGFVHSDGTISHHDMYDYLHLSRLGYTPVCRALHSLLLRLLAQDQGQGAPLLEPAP
PAFAH2 inh: PAFAH2 (human) inhibition; inhibition, % at 3.39 µM; 0.99% of 340,000 active; recombinant PAFAH2, FP-rhodamine activity probe, fluorescence polarization; Q99487;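 active means inhibition above the mean over all tested compounds plus 3 SD, cut at about 30% in these data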;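 further: inhibitors block probe labeling of enzyme so polarization drops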
Large screens that a line does not name were inactive. This is a sample that favours compounds with a hit; in the whole collection about 2.8% have one here.

O=C1NC(=O)N(Cc2ccco2)C(=O)/C1=C/c1cccn1CCOc1ccccc1Cl	pPAFAH FP inh 26, PME-1 inh 51
CN1CCc2cc3c(c4c2C1Cc1ccccc1-4)OCO3 (centres undefined)	pPAFAH FP inh 29
CC(C)(C)C(=O)N1Cc2cnnn2-c2ccccc2C1C#N (centres undefined)	none (no result: pPAFAH FP inh, PME-1 inh, Fam108B inh)
CCC(=NCCc1ccccc1)c1c(O)n(C)c(=O)n(C)c1=O	none
Cn1cccc1/C=C1/C(=O)NC(=O)N(Cc2ccccc2)C1=O	none
CN1C(=O)C(=Cc2ccc(-c3cccc(Cl)c3)o2)C(=O)N(C)C1=O	none (no result: PAFAH1B2 FP inh, PAFAH1B3 FP inh, PAFAH2 inh)
S=P(NCCNP(=S)(N1CC1)N1CC1)(N1CC1)N1CC1	none (no result: pPAFAH FP inh, PME-1 inh, Fam108B inh)
COC(=O)C1=C(c2cc3ccccc3s2)C[C@@H]2CC[C@H]1N2C(=O)NCc1ccc(C(F)(F)F)cc1	none
O=c1[nH]c(=O)n(Cc2ccc(F)cc2)c(O)c1C=NCCCn1ccnc1	none
NCC(O)c1cc(O)c(O)cc1F (centres undefined)	pPAFAH FP inh 27
O=C(O)c1cccc2c1NC(c1cccc([N+](=O)[O-])c1)C1CC(Sc3ccccc3[N+](=O)[O-])C(Cl)C21 (centres undefined)	PAFAH2 inh 37 (no result: pPAFAH FP inh, PME-1 inh, Fam108B inh)
O=[N+]([O-])c1cccnc1N1CCCNCC1	none
O=c1cc(C(F)(F)F)c2cc3c4c(c2o1)CCCN4CCC3	pPAFAH FP inh 26
CCc1cc(=O)oc2c(C)c(OCC(=O)N3C[C@H]4C[C@@H](C3)c3cccc(=O)n3C4)ccc12	none
CN(C)C1(c2nnnn2-c2ccc(Cl)cc2)CCCCC1	none
Cc1cc(C)n2nc(C)[n+](C)c2n1	none
CN(C)C1(c2nnnn2CCOC(=O)Nc2ccc(Cl)cc2)CCCCC1	PME-1 inh 37
Cc1ccc(Sc2ccc(C=C3C(=O)N(C)C(=O)N(C)C3=O)o2)cc1	PAFAH1B2 FP inh 57
O=c1[nH]c(=S)n(Cc2ccc(F)cc2)c(O)c1/C=N/N1CCCCCC1	PAFAH1B2 FP inh 33
O=S(=O)(c1ccc(Cl)cc1)c1ccc(Cl)cc1	PAFAH1B2 FP inh 66 (no result: Fam108B inh)
C=C[C@@H]1C[C@@]1(C)[C@@H](NP(=O)(c1ccccc1)c1ccccc1)c1ccccc1	PAFAH1B2 FP inh 41
O=C(O)c1ccc2c(c1)C1C(Cl)C(Sc3ccccc3[N+](=O)[O-])CC1C(c1cccc([N+](=O)[O-])c1)N2 (centres undefined)	PAFAH1B3 FP inh 41, PAFAH2 inh 52 (no result: pPAFAH FP inh, PME-1 inh, Fam108B inh)
O=C1NC(=O)N(CCNc2ncc(C(F)(F)F)cc2Cl)C(=O)C1Cc1ccc(Cl)cc1 (centres undefined)	PAFAH1B2 FP inh 29
Cc1cccc(-n2c(-c3ccco3)nc3ccccc3c2=O)n1	none
CCN1C[C@]2(CO)CC[C@H](OC)[C@@]34C2[C@H](OC)[C@@](O)(C13)[C@@]1(O)C[C@H](OC)[C@H]2C[C@@H]4[C@@H]1[C@H]2OC	none
C=CCn1c(O)c(C=NCCCn2ccnc2)c(=O)[nH]c1=O	none
CN1CCc2cc(O)cc3c2[C@H]1Cc1ccc(O)c(O)c1-3	none
Cc1oc(-c2ccccc2Cl)nc1CN1C(=O)CN=C(c2ccccc2)c2ccccc21	none
Cn1cccc1/C=C1/C(=O)NC(=O)N(Cc2ccc(F)cc2)C1=O	PAFAH1B2 FP inh 29
O=C1CN=C(c2ccccc2)c2ccccc2N1Cc1ccc(C(F)(F)F)cc1	PAFAH1B2 FP inh 59
C=CCN1C(=O)NC(=O)C(Cc2ccc(OC)c(OC)c2)C1=O (centres undefined)	none
O=S(=O)(c1ccc(O)cc1)c1ccc(O)cc1	none
NS(=O)(=O)c1ccc(-c2ccc(C=C3C(=O)NC(=O)NC3=O)o2)cc1	none
COc1ccccc1NC(=O)c1cn(CCC#N)nc1-c1ccc(F)cc1	none (no result: pPAFAH FP inh, PME-1 inh, Fam108B inh)
CC(C)(C)c1ccc(S(=O)(=O)N2CC3CC(C2)c2cccc(=O)n2C3)cc1 (centres undefined)	PAFAH1B2 FP inh 26
O=c1[nH]c(=S)n(-c2ccccc2F)c(O)c1C=Nc1ccc(N2CCOCC2)cc1	pPAFAH FP inh 29, PAFAH2 inh 33
O=C(N/N=C/c1c(O)n(C2CCCCC2)c(=S)[nH]c1=O)c1ccccc1O	pPAFAH FP inh 32
CCN(CC)C(=O)c1ccc2c(c1)C1C=CCC1C(C(=O)O)N2 (centres undefined)	PAFAH1B3 FP inh 40, PAFAH2 inh 40 (no result: pPAFAH FP inh, PME-1 inh, Fam108B inh)
CSCCC(N=Cc1c(O)n(-c2ccc(F)cc2)c(=O)[nH]c1=O)C(=O)OC(C)(C)C (centres undefined)	none
C=CCn1c(O)c(C(CC)=Nc2ccc(N(C)C)cc2)c(=O)[nH]c1=O	pPAFAH FP inh 34 (no result: PAFAH1B2 FP inh, PAFAH1B3 FP inh, PAFAH2 inh)
CCCC(C)(COC(N)=O)COC(=O)NC(C)C (centres undefined)	none
C[C@]12CCC3C(CC[C@H]4C[C@H](OC(=O)c5cccnc5)CC[C@]34C)C1CCC2=O (some centres undefined)	none (no result: PME-1 inh, Fam108B inh)
CN1/C(=C\C=C2C(=O)NC(=S)NC2=O)C(C)(C)c2ccccc21	PAFAH1B2 FP inh 68, PAFAH2 inh 38 (no result: pPAFAH FP inh, PME-1 inh, Fam108B inh)
O=C1NC(=O)C(=Cc2ccc(SC3CCCCC3)o2)C(=O)N1	PAFAH1B2 FP inh 88, PAFAH2 inh 45
CN(C)CC1CCCCC1OC(=O)Cc1ccc(Cl)c([N+](=O)[O-])c1 (centres undefined)	none
Cc1cc(OCC(=O)NC(Cc2ccc(Cl)cc2)C(=O)O)c2c3c(c(=O)oc2c1)CCCC3 (centres undefined)	PAFAH1B2 FP inh 30
O=C(N/N=C/c1c(O)n(Cc2ccco2)c(=O)[nH]c1=O)c1ccccc1O	pPAFAH FP inh 30, PAFAH2 inh 35
CCCCC(=O)N/N=C/c1c(O)n(Cc2ccco2)c(=O)[nH]c1=O	none
Cc1cc(OCC(=O)NCc2ccncc2)c2c3c(c(=O)oc2c1)CCC3	none
O=[N+]([O-])c1cccc(C2N3CCCN23)c1 (centres undefined)	none
COC12CCC3(CC1C(C)(O)C(C)(C)C)[C@H]1Cc4ccc(OC5OC(C(=O)O)[C@@H](O)C(O)[C@H]5O)c5c4[C@@]3(CCN1CC1CC1)C2O5 (some centres undefined)	none (no result: PME-1 inh, Fam108B inh)
Cc1cc(C)cc(-n2c(O)c(C=Nc3ccc(N4CCOCC4)cc3)c(=O)[nH]c2=S)c1	none
O=S(=O)(NC1CCCCCCC1)OCC(Cl)(Cl)Cl	pPAFAH FP inh 29, PAFAH1B2 FP inh 48
O=c1[nH]c(=S)n(Cc2ccc(F)cc2)c(O)c1C=NCCCn1ccnc1	PAFAH1B2 FP inh 30
COC(=O)C1=C(c2c(C)noc2C)C[C@@H]2CC[C@H]1N2C(=O)NCc1ccc(C(F)(F)F)cc1	PAFAH1B2 FP inh 24 (no result: Fam108B inh)
CC(=NCc1ccc(F)cc1)c1c(O)n(C)c(=O)n(C)c1=O	none
CCCCn1c(NC(=O)c2ccc(Br)o2)c(C(=O)OCC)c2nc3ccccc3nc21	PAFAH1B2 FP inh 38, PME-1 inh 34, Fam108B inh 59, PAFAH1B3 FP inh 77, PAFAH2 inh 41
Cn1cccc1/C=C1\C(=O)NC(=O)N(Cc2ccccc2)C1=O	none
